# Measurements: publication PMC7826789 (International Journal of Molecular Sciences, 2021)
# System: PDPK1
smiles,measurement,value
CNc1nc(-c2ccc3c(N)n[nH]c3c2)cc(N2C[C@@H](C(=O)NC3CCCCC3)CC[C@H]2C)n1 [GSK2334470],Kinases covered,PDPK1
